Lassa entry inh: qHTS for Inhibitors of binding or entry into cells for Lassa Virus | Lassa virus pseudotype entry inhibition, cell reporter | Potency, µM (highest dose often 37.9 µM), without a hit: at the top dose activity change, negative = inhibition, actives largely listed as inhibitors | 300,000 tested, 1.2% active | AID 540256, 2011; calls by dose curve; tested in HEK293 cells; further: nearly all actives have a fitted effect of over 50% in size
Sm TGR block: qHTS Assay for the Inhibitors of Schistosoma Mansoni Peroxiredoxins. Schistosoma mansoni thioredoxin glutathione reductase (TGR), Q962Y6. purified TGR, DTNB reduction, TNB absorbance 405 nm. Potency, µM (top dose mostly 114 µM), for inactives: at the top dose activity change, negative = inhibition, actives largely listed as inhibitors. 360,000 tested, 3% active. AID 485364, 2010; further: nearly all actives have a fitted effect of over 60% in size
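Kinetic colorimetric format: TGR-catalysed, NADPH-driven DTNB reduction monitored via TNB absorbance. Enzyme dispensed at 20 nM; compound exposure 15 min at room temperature before reaction start.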
FMDV antiviral: High Throughput Screening for Foot and Mouth Disease Virus Antivirals. FMDV antiviral cell-based qHTS. Potency, µM (highest dose often 57.9 µM), for the others: top-dose activity change, negative = inhibition, hits mostly inhibitors. 410,000 tested, 1.2% active. AID 1159524, 2015; calls by dose curve; tested in HEK293T cells; further: read-out not given here; nearly all actives have a fitted effect of over 45% in size
HCV inhibitor: qHTS Assay for Inhibitors of Hepatitis C Virus (HCV). Huh7.5.1 HCVcc-Cre infection, luciferase reporter, 44 h. Potency, µM (series often up to 41.8 µM), for inactives: at the top dose activity change, negative = inhibition, usual class: inhibitors. 340,000 tested, 3.4% active. AID 651820, 2012
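Cells seeded at 1,000/well and cultured 4 h, then compounds added followed by HCVcc-Cre virus (~0.5 moi). After 44 h further culture, luciferase substrate was added, plates held 15 min at room temperature, and luminescence read for 15 sec.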
Marburg entry inh: qHTS for inhibitors of binding or entry into cells for Marburg Virus; Marburg virus pseudotyped entry inhibition, cell reporter; Potency, µM (doses to about 37.8 µM), for inactives: at the top dose activity change, negative = inhibition, usual class: inhibitors; 300,000 tested, 1.8% active; AID 540276, 2011; calls by dose curve; tested in HEK293 cells
RE007 growth inh: qHTS Assay for Inhibitors of the HIV-1 protein Vpr | S. pombe RE007 Vpr strain, BacTiter-Glo ATP luminescence, 24 h | Potency, µM (top dose mostly 92.2 µM), for inactives: top-dose activity change, negative = less growth, most hits filed as inhibitors | 360,000 tested, 0.21% active | AID 651644, 2012; active means well fitted falling curve with a large enough effect; inconclusive means small, poorly fitted or top-dose-only effect; inactive means no such curve, though single readings can be large or run the other way; further: nearly all actives have a fitted effect of over 50% in size
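Fission yeast strain RE007, carrying one chromosomally integrated HIV-1 vpr copy, was seeded at OD 0.01 in PMG+AL medium with 23 nL pinned compound. After 24 h at 30 °C and 99% humidity, viability was read by BacTiter-Glo luminescence.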
* marks the source's active call; other numbers are inactive results; ? = inconclusive; . = no result shown; ! = not active in a repeat; [ ] = remark or other dose. In the library only some 7.2% were active in any assay of this set; here they are far more common. Unless noted, the call rests on the fitted dose curve; in most records, active means well fitted curve in the direction sought with a large enough effect; inconclusive means small, poorly fitted or top-dose-only effect, or another doubt; inactive means no such curve, though single readings can be large; an effect the other way counts as inactive or inconclusive. On the % scale 0 is the no-effect control and ±100 the full control effect; potency means the concentration at half of the fitted maximal effect.

SMILES	Lassa entry inh	Sm TGR block	FMDV antiviral	HCV inhibitor	Marburg entry inh	RE007 growth inh
Cc1cccc(-n2c(=O)c3c(c4cc(C)ccc4n3C)n(C)c2=O)c1	-6.6%[46.1 µM]	-3.0%	-12.3%	.	.	.
Cc1ccc(N(CC(O)Cn2c3ccccc3c3ccccc32)S(C)(=O)=O)cc1 (stereo unspecified)	-15.9%	-10.4%	.	-1.5%	?	9.7%
CNC1C(O)C2OC3OC(C)CC(=O)[C@@]3(O)O[C@H]2[C@H](NC)C1O (stereo partly specified)	.	.	-12.4%	.	.	.
O=C(On1c(-c2ccccc2)nc2ccccc2c1=O)c1ccco1	?	6.31µM*	.	?	-16.9%	?
Cc1ccc2cc(CN(CCN3CCOCC3)Cc3nnnn3Cc3ccco3)c(=O)[nH]c2c1C	?	35.5µM*	14.6%	9.8%	-0.6%	19.1%
CN(C(=O)CC1C(=O)NCCN1Cc1c(F)cccc1Cl)C1CCOCC1 (stereo unspecified)	.	50.1µM*	6.9%	8.3%	.	-7.8%
O=C(NC(CSSCC(NC(=O)c1ccccc1)C(=O)O)C(=O)O)c1ccccc1 (stereo unspecified)	.	7.0%	-15.7%	1.58µM*	.	10.3%
CCCCCn1c(=O)[nH]c2cc(C(=O)NCc3ccc(OC)cc3)ccc2c1=O	8.2%[46.1 µM]	5.1%	-7.8%	.	-7.6%[46.1 µM]	.
CCC(=O)N1CCN(c2ccccc2NC(=O)COc2cc(C)ccc2C(C)C)CC1	?	-1.2%	.	10µM*	?	5.6%
CCCCOc1ccc(-c2cc(C(=O)NNC(=S)NCC)c3ccccc3n2)cc1	?	5.7%	?	11.2µM*	1.46µM*	63.1µM*
CCCOC(=O)c1[nH]c2c(c1C)C(=O)CC(c1ccc(OC)c(OC)c1)C2 (stereo unspecified)	-7.9%	-0.2%	-22.0%	-28.6%	-9.2%	8.7%
COc1ccc(/C=C/C(=O)c2ccc([N+](=O)[O-])o2)cc1	.	?	25.1µM*	18.5%	.	8.5%
O=C1CC(N2CCN(c3ccc(F)cc3)CC2)C(=O)N1Cc1ccc(N2CCCC2=O)cc1 (stereo unspecified)	?	44.7µM*	?	?	-25.4%	2.1%
Cc1ccc(-c2cc(C(=O)N3CCOCC3)no2)cc1	.	0.4%	-67.9%	12.8%	2µM*	5.2%
Cc1cc(/C=C2\Sc3ccccc3N2C)cc(C)[n+]1CC1CCCO1 (stereo unspecified)	?	-4.0%	?	2.51µM*	?	?
COc1ccc(NC(=O)/C=C/c2ccc(Br)o2)cn1	9.1%	11.2µM*	-1.8%	-21.0%	5.8%[46.1 µM]	-10.0%
S=c1[nH]nc(COc2ccccc2)n1/N=C/C=C/c1ccco1	0.794µM*	12.6µM*	2.4%	5.6%	-15.9%[46.1 µM]	20.0%
COc1ccccc1CNS(=O)(=O)c1cc(CN2C(=O)c3cccnc3C2=O)ccc1OC	.	-12.2%	-0.2%	6.9%	.	-4.6%
O=C(CCC1CCCC1)N1CCc2c([nH]c3ccccc23)C1c1ccc(F)cc1 (stereo unspecified)	5.01µM*	5.1%	-19.9%	.	.	.
CCOC(=O)c1cnc2nc(NCc3ccc(OCC)cc3)[nH]n2c1=O	-7.0%[46.1 µM]	-6.1%	-10.5%	.	-0.8%[46.1 µM]	.
O=C(Cn1ncc2c3ccccc3n(Cc3ccccc3)c2c1=O)N1CCN(c2ncccn2)CC1	?	-19.9%	?	10µM*	?	7.3%
Cc1cc(=S)cc(C)n1CCCO	6.2%	1.78µM*	16.9%	11.1%	34.2%	26.1%[3.69 µM]
Cc1ccoc1C(=O)NCCCNC(=O)c1occc1C	3.2%	44.7µM*	1.0%	-2.9%	6.2%[46.1 µM]	0.5%
COc1cccc(CNC(=O)[C@@H]2CCCN2C(=O)[C@H]2CCCCN2C(=O)c2cccc3ccccc23)c1	.	.	-4.0%	.	.	1.7%
COCCn1c(=O)cnc2cnc(Nc3cccc(OC)c3)nc21	.	.	-12.8%	.	.	.
SMILES	Lassa entry inh	Sm TGR block	FMDV antiviral	HCV inhibitor	Marburg entry inh	RE007 growth inh
CC(=O)c1ccc(N2CCN(C(=O)Nc3cn(CC(C)C)c(=O)c4ccccc34)CC2)cc1	28.1%[46.1 µM]	-6.7%	0.0%	.	.	.
OCCNCCCOc1cccc(Cl)c1Cl	.	.	-10.3%	.	.	.
COc1ccc(CC(=O)Nc2sc3c(c2C(N)=O)CCCC3)cc1	-16.5%[46.1 µM]	-14.9%	-13.5%	?	-2.5%[46.1 µM]	1.4%
CN(c1ccccc1)S(=O)(=O)c1ccc(NC(=O)CC(=O)c2ccccc2)cc1	-18.5%	.	39.8µM*	?	-43.5%	41.9%
CCN(c1ccccc1C)S(=O)(=O)c1nnc(NC(=O)c2ccco2)s1	0.8%[46.1 µM]	20µM*!	-4.8%	17.2%	.	-9.4%
CCOc1ccc2nc(C)cc(Nc3ccccc3OCC)c2c1	?	1.9%	-3.9%	.	.	.
CCCCCS(=O)(=O)c1oc(-c2cccs2)nc1S(=O)(=O)c1ccc(C)cc1	-10.2%[46.1 µM]	2.82µM*	28.2µM*	.	-0.6%[46.1 µM]	.
Cc1ccc(NC(=O)Cn2c(=O)n(CCCCC(=O)NCc3ccco3)c(=O)c3ccccc32)cc1	-16.2%	-21.2%	-12.1%	-18.6%	-17.5%	1.5%
N#CC1=C(N)C(C#N)(C#N)[C@H](c2ccncc2)[C@H]2CC3(CC=C12)OCCO3	3.1%	79.4µM*	-1.6%	6.3%	-8.6%	3.5%
O=c1oc2c3c4c(cc2cc1-c1nc2ccccc2[nH]1)CCCN4CCC3	.	.	.	.	-0.4%	.
CN1CCN(c2ccc(NC(=O)c3ccc(-c4ccccc4F)o3)cc2)CC1	?	-17.7%	17.2%	10µM*	?	14.4%
CCOc1ccccc1CNC(=O)c1nc(-c2ccc(Cl)cc2)n2c1CCCCC2	-14.1%[46.1 µM]	-2.7%	-20.4%	.	.	.
CCOC(=O)/C=C/C(=O)OCC(=O)N1CCN(C(=O)c2ccco2)CC1	-20.7%	31.6µM*	?	.	?	-4.7%
CCOc1ccc(CNC(=O)CCn2c(=O)c3cccn3c3cccnc32)cc1	9.5%[46.1 µM]	-15.4%	19.2%	.	.	.
CC(C)(CNC(=O)c1cnn(-c2nccc(-c3cccs3)n2)c1C1CC1)N1CCOCC1	.	.	0.0%	.	.	.
COc1ccc(CNC(=O)c2cnc(N3CCCC3)nc2C)c(OC)c1	?	5.1%	-1.2%	.	.	.
COc1ccc(NC(=S)Nc2cccc(Cl)c2Cl)cc1OC	12.9%	28.2µM*	14.8%	-11.9%	-12.0%	-3.7%
O=C(Nc1ccc(N2CCOCC2)c(S(=O)(=O)Nc2ccccc2Cl)c1)c1ccc(F)cc1	?	.	24.4%	10µM*	?	-2.8%
CC(CCC(=O)OC[C@H]1O[C@H](C#Cc2ccccc2)C=C[C@H]1Oc1ccc(C)cc1)=NO[C@H](C)c1cn([C@H](CO)Cc2ccccc2)nn1	-6.0%[14.3 µM]	.	.	.	?	.
FC(F)(F)c1nc(N2CCCC2)ncc1-c1nnnn1-c1ccccc1	-0.7%	-10.5%	17.8µM*	11.2µM*	-15.8%	7.6%
O=C(O)CN1CCN(Cc2ccc(F)cc2Cl)C1=O	-2.1%	8.91µM*	7.0%	15.3%	7.7%	2.3%
CCn1c(SCC(=O)Nc2nccs2)nnc1-c1ccccc1	-16.9%	2.4%	14.5%	-9.7%	29.2%	10.2%
